Here are results for 17 molecules from PubChem BioAssay (NCATS).

For experiment [1], the system named is Zika virus NS2B-NS3 protease (unlinked complex). Briefly: Primary screen GU Rhodamine qHTS for Zika virus inhibitors: Unlinked NS2B-NS3 protease assay (AID 1347159). Note: % is set by controls: 0 for no effect and ±100 for the full control effect; nearly all actives have a fitted effect of over 60% in size. The method in brief: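 Enzyme 25 nM in Tris-HCl pH 8.0 + 0.01% Tween 20; compounds up to 114 microM, 15 min RT dark; + Rhod110 substrate 1.5 microM; read t0 and 15 min; delta fluorescence → % inhibition → 4-parameter Hill fit.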

In experiment [2] the test system is Zika virus NS2B-NS3 protease (linked construct). The experiment is described as follows: Primary screen NINDS Rhodamine qHTS for Zika virus inhibitors (AID 1347160). For activity change, negative = inhibition: % is set by controls: 0 for no effect and ±100 for the full control effect. Note: nearly all actives have a fitted effect of over 55% in size. The method in brief: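 Enzyme (25 nM, linked NS2B-NS3) was preincubated 15 min with compound in 10 mM Tris-HCl pH 8.0, 0.01% Tween 20. Rhodamine110 substrate (1.5 microM) was then added and fluorescence read at start and after 15 min.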

In experiment [3] the test system is Zika virus NS2B-NS3 protease. Briefly: Primary screen GU AMC qHTS for Zika virus inhibitors (AID 1347154).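 Note: 0% = no-inhibitor control and -100% = no-enzyme control; nearly all actives have a fitted effect of over 70% in size.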 Summed up:
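Unlinked Zika NS2B hydrophilic domain–NS3 protease complex at 25 nM in 10 mM Tris-HCl pH 8.0, 0.01% Tween 20, with an AMC peptide substrate. Fluorescence change (340/450 nm) over 15 min at room temperature, normalized to controls, fitted to 4-parameter Hill.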
(In general: qHTS replaces the single test concentration by a dilution series.)

Experiment [4] can be described thus: ZIKV-mCherry secondary qHTS for Zika virus inhibitors (AID 1347158). Note: top concentration of the series differs between compounds. The method in brief: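 This orthogonal imaging screen measured ZIKV-mCherry infection of Vero cells exposed to compound, MOI 1, 48-72 h. Percent infection came from segmented nuclei scored mCherry-positive above 3 SD of negative controls.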
Experiment [5] is described as follows: Confirmatory screen NINDS Rhodamine qHTS for Zika virus inhibitors (AID 1347161). Note: potency is the fitted concentration of half-maximal effect; nearly all actives have a fitted effect of over 60% in size. Summed up:
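Kinetic fluorescence (Ex 480 nm, Em 540 nm) over 15 min with 1.5 microM Rhodamine110 peptide and 25 nM linked protease.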

For experiment [6], the system named is Zika virus NS2B-NS3 protease (linked construct). The experiment is described as follows: 384 well plate NINDS Rhodamine confirmatory qHTS for Zika virus inhibitors (AID 1347164).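 Note: fluorescence from protease cleavage of Ac-LKRR-rhodamine 110 substrate; potency is the fitted concentration of half-maximal effect; nearly all actives have a fitted effect of over 65% in size.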 The method in brief:
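Fluorescence read at ex 485 nm/em 538 nm, 25 min after adding 10 microM Ac-LKRR-Rd substrate at room temperature in the dark; signal normalized to no-enzyme and no-inhibitor controls. Enzyme final 5, 30 or 60 nM; compounds, ~15 min preincubation.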

Structures are written as SMILES. Results filed as inconclusive are left out. Values without a mark were called inactive. Calls of active or inactive are those of the source. Calls come from the whole dose curve; as a rule, active = well fitted curve in the direction sought with a large enough effect; inconclusive = small, poorly fitted or top-dose-only effect, or another doubt; inactive = no such curve, though single readings can be large; an effect the other way counts as inactive or inconclusive.

Regarding `O=C1NC(=O)C(c2cnc3ccccn23)=C1c1cn2c3c(cccc13)CN(C(=O)N1CCOCC1)CC2`, the Potency result in experiment [1] and in experiment [2] was “inactive” each time.

As for `NS(=O)(=O)c1ccc(Nc2nc(OCC3CCCCC3)c3[nH]cnc3n2)cc1`, the Potency entry in experiment [3] and in experiment [2] was “inactive” in each case.

In the case of `O[C@@H](COc1cccc2ncccc12)CN1CCN(C2c3ccccc3[C@@H]3[C@H](c4ccccc42)C3(F)F)CC1` (some centres not stated), the Potency entry in experiment [1] and in experiment [2] was “inactive” each time.

As for `CN(C)CCCNC(=O)c1ccc(-c2cc(O)c3ncccc3c2)cc1`, the Potency result in experiment [2] is “inactive”.

For `CC1(COc2ccc3c(c2)ncn3-c2ccc3cccc(N4CCC(N)CC4)c3n2)COC1`, the Potency result in experiment [1] and in experiment [2] was “inactive” each time.

`C[C@@H]1CCO[C@H]2Cn3cc(C(=O)NCc4ccc(F)cc4F)c(=O)c(O)c3C(=O)N12`: the Potency result in experiment [1] and in experiment [2] was “inactive” each time.

On to `CNC(=O)c1c(-c2ccc(F)cc2)oc2cc(N(CCO)S(C)(=O)=O)c(C3CC3)cc12`, for which the Potency result in experiment [1] and in experiment [2] was “inactive” throughout.

Regarding `O=C(CCCN1CCN(c2ccc(F)cc2)CC1)NC1c2ccccc2CSc2ccccc21` (configuration not stated), the Potency result in experiment [1] and in experiment [2] was “inactive” in each case.

For `Cc1cnc(CNC(=O)c2c(=O)c3ccc(N4CCCN(C)CC4)nc3n3c2sc2ccccc23)cn1`, the activity change, negative = inhibition is 5.25% [at 19.1 µM] in experiment [1] and 6.93% [at 10.7 µM] in experiment [2].

Take `CN1c2ccccc2C(=O)N2CCc3c([nH]c4ccccc34)C21` (configuration not stated): the Potency entry in experiment [3] and in experiment [2] was “inactive” each time.

Regarding `CNC(=O)c1ccc2c(C(=Nc3cccc(CN(C)C)c3)c3ccccc3)c(O)[nH]c2c1`, the Potency entry in experiment [1] and in experiment [2] was “inactive” throughout.

As to `O=C(CO)N1CCC(c2[nH]nc(-c3ccc(Cl)cc3)c2-c2ccncn2)CC1`, the Potency entry in experiment [1] and in experiment [2] was “inactive” in each case.

Turning to `Cn1cnc(-c2cc3nccc(Oc4ccc(NC(=S)NC(=O)Cc5ccccc5)cc4F)c3s2)c1`, the Potency result in experiment [1] and in experiment [2] was “inactive” in each case.

As to `C[C@@]1(C(=O)Nc2ccc(F)nc2)CCCN1c1nc(Nc2cc(C3CC3)[nH]n2)c2cccn2n1`, the Potency entry in experiment [1] and in experiment [2] was “inactive” throughout.

`C[C@H]1COC2=C1C(=O)C(=O)c1c2ccc2c1CCCC2(C)C`: the result in experiment [4] was inactive. Besides, the Potency in experiment [5] was 7.84 µM (active).

For the molecule `CC(C)(OCc1nn(Cc2ccccc2)c2ccccc12)C(=O)O`, the Potency entry in experiment [1] and in experiment [2] was “inactive” each time.

For `CN(C)CC[C@H](CSc1ccccc1)Nc1ccc(S(=O)(=O)NC(=O)c2ccc(N3CCN(Cc4ccccc4-c4ccc(Cl)cc4)CC3)cc2)cc1[N+](=O)[O-]`, the Potency in experiment [6] was 0.708 µM (active).
